# Experimental data as given in the supplement of paper PMC7411054.
# How the values were obtained:
# Conditions in all cases: treatment time: 24 h
# [1] = system: A549-ACTB-RAB5A; assay: phenotypically active (imaging signature differs from DMSO and reproducible) at any of 0.3-9 uM (binary (1 = active, 0 = inactive)); higher = active
# Outline: (§1)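 Two criteria together defined phenotypic activity: deviation and reproducibility. Deviation meant ≥3 of 4 wells beyond the 95th percentile of Euclidean distances in solvent control wells, and reproducibility meant a median replicate Pearson correlation above the 95th percentile of non-replicates. Wells had been treated for 24 h at 0.3, 1, 3 or 9 µM in fifteen gene-edited A549, HepG2 and WPMY1 reporter lines before live imaging.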
# [2] = system: A549-CANX-COX4; assay: as above
# Outline: as §1
# [3] = system: A549-GM130-SQSTM1; assay: as above
# Outline: as §1
# [4] = system: A549-TP53BP1-CLTA; assay: as above
# Outline: as §1
# [5] = system: A549-TUBA1B-RELA; assay: as above
# Outline: as §1
# [6] = system: HepG2-ACTB-RAB5A; assay: as above
# Outline: as §1
# [7] = system: HepG2-CANX-COX4; assay: as above
# Outline: as §1
# [8] = system: HepG2-GM130-SQSTM1; assay: as above
# Outline: as §1
# [9] = system: HepG2-TP53BP1-CLTA; assay: as above
# Outline: as §1
# [10] = system: HepG2-TUBA1B-RELA; assay: as above
# Outline: as §1
# [11] = system: WPMY1-ACTB-RAB5A; assay: as above
# Outline: as §1
# [12] = system: WPMY1-CANX-COX4; assay: as above
# Outline: as §1
# [13] = system: WPMY1-GM130-SQSTM1; assay: as above
# Outline: as §1
# [14] = system: WPMY1-TP53BP1-CLTA; assay: as above
# Outline: as §1
# [15] = system: WPMY1-TUBA1B-RELA; assay: as above
# Outline: as §1
# [16] = system: A549-ACTB-RAB5A; assay: lowest phenotypically active concentration; higher = less potent
# Outline: as §1
# [17] = system: A549-GM130-SQSTM1; assay: as above
# Outline: as §1
# [18] = system: A549-TP53BP1-CLTA; assay: as above
# Outline: as §1
# [19] = system: HepG2-ACTB-RAB5A; assay: as above
# Outline: as §1
# [20] = system: WPMY1-GM130-SQSTM1; assay: as above
# Outline: as §1
SMILES,phenotypically active [1],phenotypically active [2],phenotypically active [3],phenotypically active [4],phenotypically active [5],phenotypically active [6],phenotypically active [7],phenotypically active [8],phenotypically active [9],phenotypically active [10],phenotypically active [11],phenotypically active [12],phenotypically active [13],phenotypically active [14],phenotypically active [15],lowest phenotypically active concentration [16] [µM],lowest phenotypically active concentration [17] [µM],lowest phenotypically active concentration [18] [µM],lowest phenotypically active concentration [19] [µM],lowest phenotypically active concentration [20] [µM]
COC1=CC(=O)O[C@@H](/C=C/c2ccccc2)C1 [Kawain],0 (inactive),0 (inactive),0 (inactive),0 (inactive),0 (inactive),0 (inactive),0 (inactive),0 (inactive),0 (inactive),0 (inactive),0 (inactive),0 (inactive),0 (inactive),0 (inactive),0 (inactive),–,–,–,–,–
N#CC(C#N)=NNc1ccc(OC(F)(F)F)cc1,1 (active),1 (active),1 (active),1 (active),1 (active),1 (active),1 (active),1 (active),1 (active),1 (active),1 (active),1 (active),1 (active),1 (active),1 (active),9,3,9,9,9
COc1c2c(cc3c1OCO3)CC[N+](C)=C2 [Cotarnine chloride],0 (inactive),0 (inactive),0 (inactive),0 (inactive),0 (inactive),0 (inactive),0 (inactive),0 (inactive),0 (inactive),0 (inactive),0 (inactive),0 (inactive),0 (inactive),0 (inactive),0 (inactive),–,–,–,–,–
O=C1C[C@@H]2OCC=C3CN4CC[C@]56c7ccccc7N1[C@H]5[C@H]2[C@H]3C[C@H]46 [Strychnine],1 (active),0 (inactive),0 (inactive),0 (inactive),0 (inactive),0 (inactive),0 (inactive),0 (inactive),0 (inactive),0 (inactive),0 (inactive),0 (inactive),0 (inactive),0 (inactive),0 (inactive),9,–,–,–,–
CCCCCC[C@H]1C(=O)O[C@H](C)[C@H](NC(=O)c2cccc(NC=O)c2O)C(=O)O[C@@H](C)[C@@H]1OC(=O)CC(C)C [antimycin a],1 (active),1 (active),1 (active),1 (active),1 (active),1 (active),1 (active),1 (active),1 (active),1 (active),1 (active),1 (active),1 (active),1 (active),1 (active),≤ 0.3,≤ 0.3,≤ 0.3,≤ 0.3,1
CCN(CC)C(C)C(=O)c1ccccc1 (stereo unspecified) [amfepramone],0 (inactive),0 (inactive),0 (inactive),0 (inactive),0 (inactive),0 (inactive),0 (inactive),0 (inactive),0 (inactive),0 (inactive),0 (inactive),0 (inactive),0 (inactive),0 (inactive),0 (inactive),–,–,–,–,–
COc1ccc2c3c1O[C@H]1C(=O)CC[C@@]4(O)[C@@H](C2)N(C)CC[C@]314 [oxycodone],0 (inactive),0 (inactive),0 (inactive),0 (inactive),0 (inactive),0 (inactive),0 (inactive),0 (inactive),0 (inactive),0 (inactive),0 (inactive),0 (inactive),0 (inactive),0 (inactive),0 (inactive),–,–,–,–,–
NC(=O)CS(=O)C(c1ccccc1)c1ccccc1 (stereo unspecified) [modafinil],0 (inactive),0 (inactive),0 (inactive),0 (inactive),0 (inactive),0 (inactive),0 (inactive),0 (inactive),0 (inactive),0 (inactive),0 (inactive),0 (inactive),0 (inactive),0 (inactive),0 (inactive),–,–,–,–,–
